From PubChem BioAssay AID456 (Sanford-Burnham Center for Chemical Genomics, 2006) come the findings set out here.

In all, about 10,000 compounds went through this assay and about 25 (0.2%) were called active.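 Rule for the calls: active = top tenth filtered wells with inhibition above zero that passed visual or statistical confirmation; inactive = the rest, including hits rejected on review.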 The entries come from a sample that favours actives as a whole. Results with a measured potency or affinity are listed apart.

The nature of the assay: suppression of endothelial VCAM-1 upregulation – imaging, high-content imaging, pooled HUVEC, TNFa stimulus (AID 456).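 For inhibition: VCAM-1 immunofluorescence minus red nonspecific channel after plate median normalization.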 To be noted: HUVEC TNFa-induced VCAM-1 surface expression, immunofluorescence imaging;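 compounds screened at 5 µM final in the well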.
Broadly, the inhibition is the relative decrease from the control value, in per cent. For `O=C(NCCC1=CCCCC1)C1CC(=O)N(C2CCCCCC2)C1` (stereo not given), the inhibition result was “inactive”. For `CCOc1ccc(Nc2nc(Cc3nnc(SCC(N)=O)o3)cs2)cc1` the value was “inactive”; for `CC1Oc2ccccc2N(CC(=O)N(Cc2ccccc2)Cc2ccccn2)C1=O` (stereo not given), “inactive”; for `CS(=O)(=O)N1CCN(c2ccccc2NC(=O)c2cccs2)CC1`, “inactive”. As to `CCOc1ccc2cc(C#N)c(SCC(=O)N3CCC(C)CC3)nc2c1`, the inhibition was 69.1% (active). For `CN(C)CCCN1c2ccccc2CCc2ccccc21`, the inhibition result was “inactive”. Consider `CCOC(=O)N1CCN(CC(O)COc2ccccc2C(C)CC)CC1` (stereo not given), for which the inhibition entry is “inactive”. Consider `CN(c1ccccc1)C(c1ccc(F)cc1)c1nnnn1CC1CCCO1` (stereo not given), for which the inhibition entry is “inactive”. `O=S(=O)(NCCCCCNS(=O)(=O)c1ccccc1)c1ccccc1`: the inhibition result was “inactive”. Take `CC(=O)Nc1ccc(Cc2ccncc2)cc1`: the inhibition result is “inactive”. On to `CCN(CC(=O)Nc1ccc(S(N)(=O)=O)cc1)S(=O)(=O)c1cc(C)ccc1OC`, for which the inhibition entry is “inactive”. For `Cc1cccc(-c2nnc(SCC#N)n2-c2cccc(Cl)c2)c1`, the inhibition entry was “inactive”. For the compound `Cc1cc(NS(=O)(=O)c2ccc(NC(=O)C(C)N3C(=O)c4ccccc4C3=O)cc2)nc(C)n1` (stereo not given), the inhibition entry is “inactive”. Regarding `CNC(=O)CSc1nnc(-c2cc(C)cc(C)c2)o1`, the inhibition entry was “inactive”. As to `Cn1c(=O)c2c(nc(SCCCC#N)n2Cc2ccccc2F)n(C)c1=O`, the inhibition entry is “inactive”. For `CN(c1cccc(NC(=O)COc2ccccc2)c1)S(C)(=O)=O` the value was “inactive”; for `CCN(CC)CCn1c(=N)n(CCO)c2ccccc21`, “inactive”; for `O=C(c1csc2ccccc12)N1CCCCCC1`, “inactive”. The entry for `COc1ccc(OCC(=O)N2CCN(C(=O)COc3ccc(Br)cc3)CC2)cc1` is “inactive”; for `COc1ccccc1N1CCN(C(=O)c2cc(C3CC3)on2)CC1` it is “inactive”. With `COc1ccc(NC(=O)c2cc(C(C)C)on2)c(OC)c1`, the inhibition entry was “inactive”. In the case of `Nc1cc(N)cc(-c2nc3ccccc3o2)c1`, the inhibition entry was “inactive”. Regarding `O=C(CSc1nnc(-c2cccnc2)o1)Nc1ccccn1`, the inhibition result is “inactive”.

Regarding `CN(C)CCCN1c2ccccc2Sc2ccccc21`, the inhibition result was “inactive”. In the case of `COc1ccc(NC(=O)CN(c2cc(C)cc(C)c2)S(=O)(=O)c2c(C)noc2C)cc1OC`, the inhibition entry is “inactive”.

Regarding `CSc1ncc(Cl)c(C(=O)Nc2ccc(S(=O)(=O)N3CCOCC3)cc2)n1`, the inhibition entry is “inactive”. Regarding `COc1cc2c(cc1OC)C(c1cccnc1)CC(=O)N2` (stereo not given), the inhibition result was “inactive”. Turning to `CCOC(=O)c1c(C)oc2ccc(O)c(CN(C)C)c12`, the inhibition entry is “inactive”.

For the compound `CC(C)(C)OC(=O)N1CCC(C(=O)N2CCCCCC2)CC1`, the inhibition result was “inactive”. The entry for `CC1CC(C)CN(Cc2nc3c(c(=O)n(C)c(=O)n3C)n2Cc2ccccc2Cl)C1` (stereo not given) is “inactive”.

With `Cc1nc2sccn2c(=O)c1CCN1CCC(=C(c2ccc(F)cc2)c2ccc(F)cc2)CC1`, the inhibition was 87.2% (inactive). The entry for `COc1ccc(N2CCN(Cc3nc(-c4ccc(Cl)cc4Cl)no3)CC2)cc1` is “inactive”. On to `COc1ccccc1N1CCN(C(=O)C(Cc2ccccc2)NC(=O)C2CCCCC2)CC1` (stereo not given), for which the inhibition result is “inactive”.

For `CCOCCCNC(=O)C1CCCN(S(=O)(=O)CC)C1` (stereo not given), the inhibition result is “inactive”. Take `Cc1cc(NC(=O)CSc2nnc(COc3cccc(C)c3C)n2Cc2ccco2)no1`: the inhibition result was “inactive”. Take `Cc1ccc2cc(C(c3nnnn3C3CCCC3)N3CCN(c4ccc(F)cc4)CC3)c(=O)[nH]c2c1` (stereo not given): the inhibition result was “inactive”. Regarding `COc1ccc(OC)c(NC(=O)CS(=O)(=O)c2ccccc2)c1`, the inhibition entry was “inactive”.

Turning to `Cc1cc(=O)n2[nH]c(-c3ccc(Cl)cc3)cc2n1`, the inhibition entry was “inactive”. On to `CCOC(=O)c1sc(NS(=O)(=O)c2ccc(NC(C)=O)cc2)nc1C`, for which the inhibition entry was “inactive”. For `COc1ccc2cc3cc(C(=O)NCC4CCCO4)oc3nc2c1` (stereo not given) the value was “inactive”; for `COc1ccc(Br)cc1C1N2CC3(C)CN1CC(C)(C2)C3=O` (stereo not given), “inactive”. Regarding `Cc1ccc(NC(=O)c2ccco2)c(NC(=O)CN2C(=O)c3ccccc3C2=O)c1`, the inhibition entry is “inactive”.

As to `CCOC(=O)c1ccc(NC(=O)CSCc2ccco2)cc1`, the inhibition entry is “inactive”.

Take `Cc1cc(NCCN2CCOCC2)n2nc(C)c(-c3ccccc3)c2n1`: the inhibition result is “inactive”.

For the compound `CC1(C)CC(CCNC(=O)c2ccco2)CC(C)(C)N1`, the inhibition entry was “inactive”. As to `CN(C)c1ccc(C(=O)OCC(=O)NC2CCCCC2)cc1`, the inhibition entry was “inactive”.

With `CCCN1CCN(CCCNC(=O)Cn2nc(-c3ccc(Cl)cc3)ccc2=O)CC1`, the inhibition result is “inactive”.

`CCOC(=O)c1sc(Nc2nc3c(OC)cccc3s2)nc1C`: the inhibition entry is “inactive”. `O=C(c1cnn2c1NC(c1ccco1)CC2C(F)(F)F)N1CCN(c2cccc(Cl)c2)CC1` (stereo not given): the inhibition entry was “inactive”. The entry for `COc1ccc(N2C(=O)CCC(C(=O)N3CCCCC3)C2c2ccc(OC)c(OC)c2)cc1` (stereo not given) is “inactive”.

As for `O=C1c2oc3ccccc3c(=O)c2C(c2ccccn2)N1Cc1ccccc1` (stereo not given), the inhibition entry is “inactive”. For `CCOc1ccc(-c2cc(C(=O)N3CCN(c4ccccn4)CC3)c3ccccc3n2)cc1` the value was “inactive”. For `CCOC(=O)Cc1nnc(NC(=O)c2ccccc2OCC)s1`, the inhibition result is “inactive”. For the compound `Cc1c(NC(=O)Cn2nc(C(=O)O)c3ccccc3c2=O)c(=O)n(-c2ccccc2)n1C`, the inhibition result is “inactive”. As for `Cc1ccc(-c2ccc(=O)n(CC(=O)NCCCN3CCCCC3C)n2)cc1` (stereo not given), the inhibition entry was “inactive”.

Regarding `CCOc1ccc2cc(C#N)c(SCC(=O)N3CCOCC3)nc2c1`, the inhibition entry was “inactive”.

As to `Cc1cc2cc(CN(CC3CCCO3)C(=O)c3cnccn3)c(=O)[nH]c2cc1C` (stereo not given), the inhibition result was “inactive”. `Cc1ccnc2c(N3C(=O)C4C5C=CC(C5)C4(C)C3=O)cccc12` (stereo not given): the inhibition entry is “inactive”. As to `O=C(NCCN1CCOCC1)C1CC(=O)N(c2ccc(F)c(Cl)c2)C1` (stereo not given), the inhibition result was “inactive”. In the case of `COc1ccc(Br)cc1S(=O)(=O)N1CCOCC1`, the inhibition result was “inactive”. The entry for `CCOc1ccc(N(CC(=O)Nc2ccc(C)c(C)c2)S(=O)(=O)c2c(C)noc2C)cc1` is “inactive”.

Regarding `O=C(NCc1ccccc1)C1CCCN1S(=O)(=O)c1cccc2cccnc12` (stereo not given), the inhibition entry was “inactive”. As for `COc1cc(NS(=O)(=O)N2CCCC2)cc(OC)c1OC`, the inhibition result was “inactive”. In the case of `CS(=O)(=O)N1CCN(c2ccccc2NC(=O)c2ccc(-c3ccc(Cl)cc3Cl)o2)CC1`, the inhibition was 70.7% (active). Take `Cc1nnc(NC(=O)c2ccccc2F)s1`: the inhibition entry is “inactive”. As for `O=C(CSc1nc2ccsc2c(=O)n1NC(=O)c1ccccc1)Nc1nccs1`, the inhibition entry was “inactive”. For the compound `CCOc1ccc(C(c2nnnn2Cc2ccccc2)N2CCN(C(=O)c3ccco3)CC2)cc1` (stereo not given), the inhibition entry is “inactive”. For the compound `O=C(CSc1nnnn1Cc1ccccc1)Nc1ccc2c(c1)OCO2`, the inhibition result is “inactive”. As for `CCC(c1c(C)n(C)n(-c2ccccc2)c1=O)c1c(C)n(C)n(-c2ccccc2)c1=O`, the inhibition result is “inactive”.

With `Cn1c(=O)cc(OCCCC(=O)N2CCCCC2)c2ccccc21`, the inhibition is 102% (inactive).
